Laboratory results published in ChEMBL document CHEMBL2218924, “A broad activity screen in support of a chemogenomic map for kinase signalling research and drug discovery” (Biochem J, 2013).

Each compound was assayed against T1, Serine/threonine-protein kinase BRSK2 (Homo sapiens) (UniProt Q8IWQ3). Settings: at 10 µM.
T1 sequence (whole entry): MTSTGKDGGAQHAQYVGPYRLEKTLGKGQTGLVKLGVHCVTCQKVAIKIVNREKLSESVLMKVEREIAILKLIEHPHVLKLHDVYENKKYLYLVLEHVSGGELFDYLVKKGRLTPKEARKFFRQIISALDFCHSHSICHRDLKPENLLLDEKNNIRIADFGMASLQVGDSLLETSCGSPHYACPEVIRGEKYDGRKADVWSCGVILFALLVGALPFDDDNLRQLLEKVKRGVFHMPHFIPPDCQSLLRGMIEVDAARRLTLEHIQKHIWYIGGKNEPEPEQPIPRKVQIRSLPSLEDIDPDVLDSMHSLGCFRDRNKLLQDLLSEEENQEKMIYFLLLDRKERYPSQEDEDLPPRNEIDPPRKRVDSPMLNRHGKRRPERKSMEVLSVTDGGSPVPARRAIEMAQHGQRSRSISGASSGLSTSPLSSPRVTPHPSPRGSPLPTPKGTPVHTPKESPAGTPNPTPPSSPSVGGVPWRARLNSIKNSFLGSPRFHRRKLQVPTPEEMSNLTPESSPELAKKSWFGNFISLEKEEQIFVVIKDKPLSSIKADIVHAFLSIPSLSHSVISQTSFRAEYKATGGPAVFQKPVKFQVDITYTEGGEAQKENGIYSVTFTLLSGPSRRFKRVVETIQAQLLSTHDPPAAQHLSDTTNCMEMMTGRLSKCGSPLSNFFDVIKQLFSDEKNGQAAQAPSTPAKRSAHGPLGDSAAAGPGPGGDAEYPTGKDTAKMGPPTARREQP
`c1ccc(-c2n[nH]c3c2oc2ccccc23)cc1` was tested, and the residual activity was 73%.
Compound `O=C1Nc2ccc(Br)cc2/C1=C\c1cc2c([nH]1)CCCC2` has a residual activity of 113%.
Work on `COc1cc2ncnc(Nc3ccc(NC(=O)c4ccccc4)cc3)c2cc1OC` yielded a residual activity of 99%.
`O=C1NC(=O)/C(=C\c2ccc3nccnc3c2)S1` showed a residual activity of 77%.
In the case of `O=C(Nc1cccc(Nc2nccc(Nc3cccc(C(F)(F)F)c3)n2)c1)C1CC1`, the residual activity is reported as 40%.
`CCN(CC)CCCCN1c2ccccc2Oc2ccc(Cl)cc21` showed a residual activity of 126%.
Work on `Cc1cncc2cccc(S(=O)(=O)N3CCCN(C(=O)CN)C[C@H]3C)c12` yielded a residual activity of 33%.
Work on `N#C/C(=C(\N)Sc1ccc(N)cc1)c1ccccc1C(F)(F)F` yielded a residual activity of 103%.
For `O=C1Nc2cc(Br)ccc2/C1=C1/Nc2ccccc2/C1=N\O`, the residual activity was 6%.
`CC#CC(=O)Nc1cc2c(Nc3ccc(F)c(Cl)c3)ncnc2cn1` was tested, and the residual activity was 100%.
`Nc1ccc2ncnc(NCCc3ccc(Oc4ccccc4)cc3)c2c1` gave a residual activity of 99%.
In the case of `O=C(Nc1cccc(Nc2cc(Nc3cccc(C(F)(F)F)c3)ncn2)c1)C1CC1`, the residual activity is reported as 47%.
Work on `COc1ccc(OC)c2c(=S)c3ccccc3[nH]c12` yielded a residual activity of 89%.
Compound `O=c1c2ccccc2[nH]c(=S)n1CCN1CCC(=C(c2ccc(F)cc2)c2ccc(F)cc2)CC1` has a residual activity of 72%.
`CN(C)CCCn1cc(C2=C(c3c[nH]c4ccccc34)C(=O)NC2=O)c2ccccc21` was tested, and the residual activity was 22%.
`COc1cc2ncnc(Nc3ccc(O)c(Br)c3)c2cc1OC` showed a residual activity of 34%.
For `Cc1cc2ncc(-c3ccccc3)nc2cc1C`, the residual activity was 97%.
`COc1cc2ncc(-c3ccccc3)nc2cc1OC` showed a residual activity of 67%.
With `COc1ccc(C(=O)Nc2sc3c(c2C(N)=O)CCCC3)cc1OC` the residual activity was 103%.
With `CO[C@H]1C[C@@H]2CC[C@@H](C)[C@@](O)(O2)C(=O)C(=O)N2CCCC[C@H]2C(=O)O[C@H]([C@H](C)C[C@@H]2CC[C@@H](O)[C@H](OC)C2)CC(=O)[C@H](C)/C=C(\C)[C@@H](O)[C@@H](OC)C(=O)[C@H](C)C[C@H](C)/C=C/C=C/C=C/1C` the residual activity was 139%.
`c1ccc2c(-c3ccncc3)c[nH]c2c1` showed a residual activity of 61%.
With `CNc1cc2c(Nc3cccc(Br)c3)ncnc2cn1` the residual activity was 26%.
In the case of `N#CCCc1ccc2c(c1)-c1[nH]c3ccc([N+](=O)[O-])cc3c1CC(=O)N2`, the residual activity is reported as 13%.
`C[C@@H](N)[C@H]1CC[C@H](C(=O)Nc2ccncc2)CC1` was tested, and the residual activity was 82%.
`N#Cc1cnc2cnc(NCc3cccnc3)cc2c1Nc1ccc(F)c(Cl)c1` gave a residual activity of 94%.
`O=C(O)c1ccc2c3c1cccc3c(=O)n1c3ccccc3nc21` gave a residual activity of 41%.
Compound `CCN(CC)C(=O)c1ccc(Nc2nc(OCC3CCCCC3)c3nc[nH]c3n2)cc1` has a residual activity of 20%.
Work on `CC(C)n1cnc2/c(=N/c3cccc(Cl)c3)nc(NCCO)[nH]c21` yielded a residual activity of 104%.
In the case of `CC(=O)O/N=C1\C(=C2\C(=O)Nc3cc(Br)ccc32)Nc2ccccc21`, the residual activity is reported as 21%.
`CC(C)n1cnc2c(NCc3ccccc3)nc(NCCCO)nc21` was tested, and the residual activity was 99%.
In the case of `Cc1ccc(NC2=CC(=O)c3sc(C)nc3C2=O)cc1`, the residual activity is reported as 97%.

Each compound was assayed against Cyclin-dependent kinase 1/cyclin B1 (Homo sapiens) (UniProt P06493+P14635). Settings: at 1 µM.
Sequence of Cyclin-dependent kinase 1/cyclin B1 (Homo sapiens) (P06493 whole entry, looked up): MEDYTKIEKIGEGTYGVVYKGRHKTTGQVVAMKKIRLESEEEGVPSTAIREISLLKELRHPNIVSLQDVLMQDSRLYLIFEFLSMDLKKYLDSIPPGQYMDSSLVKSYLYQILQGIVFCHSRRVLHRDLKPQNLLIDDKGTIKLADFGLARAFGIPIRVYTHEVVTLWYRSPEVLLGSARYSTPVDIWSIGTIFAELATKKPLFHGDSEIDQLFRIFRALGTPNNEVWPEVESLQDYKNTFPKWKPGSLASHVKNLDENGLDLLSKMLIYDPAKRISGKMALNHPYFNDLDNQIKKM
Sequence of Cyclin-dependent kinase 1/cyclin B1 (Homo sapiens) (P14635 whole entry, looked up): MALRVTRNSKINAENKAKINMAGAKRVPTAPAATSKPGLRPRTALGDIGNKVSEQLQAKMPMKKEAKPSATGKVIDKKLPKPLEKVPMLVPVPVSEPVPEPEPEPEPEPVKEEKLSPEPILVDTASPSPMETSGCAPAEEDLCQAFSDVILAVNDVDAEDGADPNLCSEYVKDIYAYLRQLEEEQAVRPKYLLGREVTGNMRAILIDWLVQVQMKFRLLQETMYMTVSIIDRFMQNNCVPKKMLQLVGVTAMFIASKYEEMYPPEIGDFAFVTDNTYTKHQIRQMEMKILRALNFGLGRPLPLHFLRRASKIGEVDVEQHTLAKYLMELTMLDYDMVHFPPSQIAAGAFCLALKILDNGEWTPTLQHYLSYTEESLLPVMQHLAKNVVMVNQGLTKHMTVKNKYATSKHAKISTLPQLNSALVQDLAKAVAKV
Work on `c1ccc(-c2n[nH]c3c2oc2ccccc23)cc1` yielded a residual activity of 94%.
`O=C1Nc2ccc(Br)cc2/C1=C\c1cc2c([nH]1)CCCC2` showed a residual activity of 110%.
Compound `O=C1NC(=O)/C(=C\c2ccc3nccnc3c2)S1` has a residual activity of 79%.
`O=C(Nc1cccc(Nc2nccc(Nc3cccc(C(F)(F)F)c3)n2)c1)C1CC1` showed a residual activity of 96%.
`CCN(CC)CCCCN1c2ccccc2Oc2ccc(Cl)cc21` was tested, and the residual activity was 119%.
`N#C/C(=C(\N)Sc1ccc(N)cc1)c1ccccc1C(F)(F)F` showed a residual activity of 104%.
`O=C1Nc2cc(Br)ccc2/C1=C1/Nc2ccccc2/C1=N\O` showed a residual activity of 54%.
`CC#CC(=O)Nc1cc2c(Nc3ccc(F)c(Cl)c3)ncnc2cn1` gave a residual activity of 107%.
With `Nc1ccc2ncnc(NCCc3ccc(Oc4ccccc4)cc3)c2c1` the residual activity was 99%.
With `O=C(Nc1cccc(Nc2cc(Nc3cccc(C(F)(F)F)c3)ncn2)c1)C1CC1` the residual activity was 92%.
Compound `COc1ccc(OC)c2c(=S)c3ccccc3[nH]c12` has a residual activity of 100%.
Work on `O=c1c2ccccc2[nH]c(=S)n1CCN1CCC(=C(c2ccc(F)cc2)c2ccc(F)cc2)CC1` yielded a residual activity of 114%.
In the case of `CN(C)CCCn1cc(C2=C(c3c[nH]c4ccccc34)C(=O)NC2=O)c2ccccc21`, the residual activity is reported as 102%.
In the case of `COc1cc2ncnc(Nc3ccc(O)c(Br)c3)c2cc1OC`, the residual activity is reported as 100%.
In the case of `Cc1cc2ncc(-c3ccccc3)nc2cc1C`, the residual activity is reported as 104%.
For `COc1ccc(C(=O)Nc2sc3c(c2C(N)=O)CCCC3)cc1OC`, the residual activity was 98%.
Compound `CO[C@H]1C[C@@H]2CC[C@@H](C)[C@@](O)(O2)C(=O)C(=O)N2CCCC[C@H]2C(=O)O[C@H]([C@H](C)C[C@@H]2CC[C@@H](O)[C@H](OC)C2)CC(=O)[C@H](C)/C=C(\C)[C@@H](O)[C@@H](OC)C(=O)[C@H](C)C[C@H](C)/C=C/C=C/C=C/1C` has a residual activity of 120%.
In the case of `CNc1cc2c(Nc3cccc(Br)c3)ncnc2cn1`, the residual activity is reported as 111%.
For `N#CCCc1ccc2c(c1)-c1[nH]c3ccc([N+](=O)[O-])cc3c1CC(=O)N2`, the residual activity was 3%.
Compound `N#Cc1cnc2cnc(NCc3cccnc3)cc2c1Nc1ccc(F)c(Cl)c1` has a residual activity of 9%.
Work on `O=C(O)c1ccc2c3c1cccc3c(=O)n1c3ccccc3nc21` yielded a residual activity of 62%.
For `CC(C)n1cnc2/c(=N/c3cccc(Cl)c3)nc(NCCO)[nH]c21`, the residual activity was 58%.
In the case of `CC(=O)O/N=C1\C(=C2\C(=O)Nc3cc(Br)ccc32)Nc2ccccc21`, the residual activity is reported as 90%.
In the case of `CC(C)n1cnc2c(NCc3ccccc3)nc(NCCCO)nc21`, the residual activity is reported as 90%.
In the case of `CC(=O)c1ccc(N2CCOCC2)cc1O`, the residual activity is reported as 104%.
`Cc1ccc(NC2=CC(=O)c3sc(C)nc3C2=O)cc1` gave a residual activity of 101%.
